Screening results from PubChem.
This is a sample that favours compounds with a hit; in the whole collection about 18% have one here.
HepG2 tox: counter-screen for TGF-b inhibitors: cytotoxicity in HepG2 cells; 410,000 tested, 0.76% active; HepG2 CAGA-GFP viability, ATP luminescence, 18 h; Potency, µM (series often up to 46.1 µM), for inactives: at the highest dose activity change, negative = cytotoxicity, most hits filed as cytotoxic; AID 588856; note: potency is the fitted concentration of half-maximal effect
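HepG2 CAGA-GFP cells (1000/well, DMEM with 1% FBS) received compound, then TGF-beta at 500 pg/mL final, and were incubated 18 hours at 37 degrees C. Viability was read by CellTiter-Glo luminescence. Media-only wells were set as complete cell-killing and DMSO as no toxicity.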
IL1B secr inh: blocks inflammasome-driven IL-1 beta release. THP-1 LPS/ATP IL-1B secretion, AlphaLISA, 16 h; hits give low values. activity change, % at 57.5 µM. 360,000 tested, 4.7% active; in the data active = activity change below about -50%; inconclusive = mostly about -30% to -49%; note: % is set by controls: 0 for no effect and ±100 for the full control effect
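Secreted IL-1B measured by AlphaLISA bead assay after 16 h compound exposure of THP-1 cells; compounds (final up to 57.5 uM) added 1 h before LPS (250 ng/mL) and ATP (1.25 mM) stimulation; lower signal means less secretion.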
TGFb inhibitor: blocks TGF-b signaling | HepG2 CAGA-GFP TGF-b/SMAD3 reporter, GFP fluorescence, 18 h; TGF-beta stimulated, 500 pg/mL final | Potency, µM (highest dose often 46.1 µM), inactives show top-dose activity, negative = inhibition, most hits filed as inhibitors | 410,000 tested, 1.2% active; note: potency is the fitted concentration of half-maximal effect; % is set by controls: 0 for no effect and ±100 for the full control effect; nearly all actives have a fitted effect of over 65% in size
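Inhibition was scored as loss of TGF-beta-induced (500 pg/mL final, 18 hours, 37 degrees C) GFP in HEPG2 cells carrying a CAGA-GFP reporter, in DMEM with 1% FBS. Well GFP was summed per cell; Activity was normalised to unstimulated and stimulated DMSO wells, then concentration-response fitting.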
TDP1 block: TDP1 (human) enzyme inhibition; 350,000 tested, 0.28% active; Q9NUW8; recombinant TDP1, AlphaScreen DNA substrate cleavage; Potency, µM (series often up to 130 µM), inactives show at the highest dose activity change, negative = inhibition, most hits filed as inhibitors; note: potency is the fitted concentration of half-maximal effect; % is set by controls: 0 for no effect and ±100 for the full control effect; nearly all actives have a fitted effect of over 40% in size
Target sequence (Q9NUW8 whole entry, looked up): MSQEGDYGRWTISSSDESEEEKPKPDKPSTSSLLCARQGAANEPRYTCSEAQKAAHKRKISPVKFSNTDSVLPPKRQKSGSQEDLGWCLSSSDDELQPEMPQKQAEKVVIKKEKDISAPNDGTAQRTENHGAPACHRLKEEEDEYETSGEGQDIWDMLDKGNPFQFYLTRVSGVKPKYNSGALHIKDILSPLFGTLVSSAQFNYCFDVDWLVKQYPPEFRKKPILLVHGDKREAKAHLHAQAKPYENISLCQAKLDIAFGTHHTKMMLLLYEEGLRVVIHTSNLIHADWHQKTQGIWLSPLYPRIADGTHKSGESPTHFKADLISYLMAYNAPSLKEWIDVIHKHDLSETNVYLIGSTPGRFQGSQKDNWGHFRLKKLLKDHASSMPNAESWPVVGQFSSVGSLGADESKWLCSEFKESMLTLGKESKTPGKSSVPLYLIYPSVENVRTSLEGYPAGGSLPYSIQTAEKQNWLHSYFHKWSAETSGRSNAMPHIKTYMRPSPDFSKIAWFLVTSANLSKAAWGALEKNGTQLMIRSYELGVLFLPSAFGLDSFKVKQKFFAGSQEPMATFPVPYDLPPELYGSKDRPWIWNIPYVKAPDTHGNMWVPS
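Compounds were preincubated with Tdp1 (1 nM final) for 15 min at room temperature before substrate (15 nM final) started a 5 min reaction; beads (10 ug/ml final) were then added for 10 min before AlphaScreen detection.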
DT40 TDP1 no CPT: qHTS for Inhibitors of human tyrosyl-DNA phosphodiesterase 1 (TDP1): qHTS in cells in absence of CPT; DT40 Tdp1-/- hTDP1 cells, no CPT, ATP luminescence, 48 h; Potency, µM (doses to about 46.2 µM), inactives show top-dose activity change, negative = growth inhibition, hits mostly inhibitors; 420,000 tested, 15% active; AID 686978, 2013; note: potency is the fitted concentration of half-maximal effect; % is set by controls: 0 for no effect and ±100 for the full control effect; nearly all actives have a fitted effect of over 55% in size
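No-CPT arm: Tdp1-/-;hTDP1 DT40 cells (400/well) plus compounds, incubated ≥48 hr at 37 °C. Readout CellTiter-Glo luminescence.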
TDP1 cell CPT: growth inhibition of DT40 Tdp1-/-;hTDP1 cells with camptothecin (screen for TDP1 inhibitors) | 420,000 tested, 12% active | chicken DT40 Tdp1-/-;hTDP1 cells + 20 nM CPT, ATP luminescence, 48 h | Potency, µM (series often up to 46.2 µM), for inactives: at the highest dose activity change, negative = growth inhibition, actives largely listed as inhibitors; note: potency is the fitted concentration of half-maximal effect; % is set by controls: 0 for no effect and ±100 for the full control effect; nearly all actives have a fitted effect of over 55% in size
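Chicken DT40 Tdp1-/- cells stably complemented with human TDP1 were seeded at 400 cells/well in medium containing 20 nM camptothecin, exposed to pin-transferred compounds, and grown at 37 °C for at least 48 hr. Viability was read as ATP luminescence.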
Starred values were filed as active, the others as inactive; i = inactive; u = inconclusive; x = no result given; [ ] = remark or other dose. Unless noted, calls come from the whole dose curve; as a rule, active = well fitted curve in the direction sought with a large enough effect; inconclusive = small, poorly fitted or top-dose-only effect, or another doubt; inactive = no such curve, though single readings can be large; an effect the other way counts as inactive or inconclusive.

SMILES	HepG2 tox	IL1B secr inh	TGFb inhibitor	TDP1 block	DT40 TDP1 no CPT	TDP1 cell CPT
Cc1scc(-c2n[nH]c(=S)n2C(C)c2ccccc2)c1C (stereo not given)	-26%	8	u	3%	16µM*	u
CC(C)(C)OC(=O)C[C@@H]1C/C=C\C[C@@H](CC(=O)N(CCO)Cc2ccccc2)C(=O)N[C@@H](c2ccccc2)COC1=O	-6%	0	15%	0%	23µM*	u
O=C(CSc1nc(Nc2ccccc2)nc(N2CCOCC2)n1)Nc1ccccc1Cl	-33%	-7	25%	7%	11µM*	16µM*
COc1ccc(C(=O)NCCS(=O)(=O)N2CCc3ccccc3C2)cc1OC	2%	10	-5%	-3%	-21%	-2%
O=C(CSc1ccc(-c2nc3ccccc3[nH]2)cn1)Nc1ccc2c(c1)OCCO2	-22%	4	-7%	-8%	-24%	-27%
CC[n+]1c(/C=C/c2ccc(OC(C)=O)c(OC)c2)ccc2ccccc21	-35%	-85*	6%	x	18µM*	16µM*
CCN(c1ccccc1)S(=O)(=O)c1cc(C(=O)OCC(=O)c2c(N)n(C)c(=O)n(C)c2=O)ccc1C	9%	0	-5%	x	23µM*	9.2µM*
Cc1nc(S/C(=C\c2ccc(OCc3ccccc3Cl)cc2)C(=O)O)n[nH]1	0%	13	-10%	12%	u	u
COc1cc2c(cc1OC)C(COc1ccc3c(C)cc(=O)oc3c1)N(C(=O)C(C)C)CC2 (stereo not given)	10%	x	-16%	6%	13µM*	u
O=C(NCCc1ccc(Cl)cc1)c1cc2c(s1)-c1ccccc1OC2	-7%	x	14%	-1%	x	x
CN(c1ccccc1)S(=O)(=O)c1ccc(C(=O)Nc2nnc(C3CC3)o2)cc1	-14%	-6	1%	8%	7%	2%
CSCCC(NS(=O)(=O)c1ccc(Cl)cc1)C(=O)OCC(=O)c1c(C)[nH]c2ccccc12 (stereo not given)	-82%	-86*	u	-11%	15µM*	u
COc1ccc(CNC(=O)N2CCc3ccccc3C2)cc1Cl	-5%	39	0%	x	-25%	-23%
CN1CCN(Cc2cccc(Oc3ccc(Cl)cc3)c2)CC1	-31%	u	-7%	0%	u	29µM*
CCc1cccc(N(CC(=O)NC2CCCCC2)C(=O)c2csnn2)c1	-2%	-12	4%	5%	u	-14%
Cc1cc(Cl)ccc1C(O)c1ncc(-c2cccc3ccccc23)[nH]1 (stereo not given)	-37%	-27	13µM*	x	u	u
CCc1nc2ccc(C(=O)NCc3cccs3)cn2c1N(CCC(C)C)CCN(C)C	-28%	-25	10%	x	u	u
C=CCOc1ccc(C(=O)Nc2ccccc2C(=O)NCc2cccnc2)cc1	-22%	-26	-16%	x	8.2µM*	6.5µM*
CC1CCN(c2ncnc3c2c(-c2ccccc2)cn3-c2ccc(Br)cc2)CC1	-11%	x	0%	3%	14%	0%
COc1ccc(OC)c(NC(=O)Nc2ccc3[nH]ccc3c2)c1	-27%	-1	-9%	x	-26%	-8%
COc1ccccc1C(=O)Nc1ccc2nc(SCC(=O)N(C)C)sc2c1	-3%	-18	-1%	4%	u	-29%
CC(=O)c1cccc(NS(=O)(=O)c2ccc(N/C=C\C(=O)c3ccc(C)cc3)cc2)c1	-39%	13	-4%	4%	3.7µM*	u
CCn1ccc2cc(S(=O)(=O)N3CCCN(C(=O)NCC(C)C)CC3)ccc21	-13%	x	0%	2%	x	x
Cc1cc(NC(=S)N(CCN2CCCCC2)Cc2ccco2)ccc1Cl	-26%	-97*	-29%	6%	u	u
Cc1ccc2nc(SCC(=O)Nc3cccc(S(=O)(=O)N(C)C)c3)[nH]c2c1	-34%	-21	u	3%	16µM*	u
SMILES	HepG2 tox	IL1B secr inh	TGFb inhibitor	TDP1 block	DT40 TDP1 no CPT	TDP1 cell CPT
COc1ccc(NC(=O)c2ccco2)cc1NC(=O)c1ccccc1F	-6%	-2	-4%	u	-15%	-7%
CCN(CC)S(=O)(=O)c1ccc(NC(=O)CO/N=C(\N)c2ccccc2)cc1	-16%	-8	-9%	1%	-19%	u
CN(C)S(=O)(=O)c1ccc(S(=O)(=O)N2CCCC(C(=O)NC3CC3)C2)cc1 (stereo not given)	0%	44	-3%	u	u	-29%
CCOc1ccccc1NC(=O)CSc1nc(=O)n(Cc2ccccn2)c2c1CCC2	0%	-11	-7%	1%	-23%	-4%
O=C(O)CSc1cc(NS(=O)(=O)c2cccc([N+](=O)[O-])c2)c2ccccc2c1O	-95%	-86*	10µM*	10%	1.8µM*	2.3µM*
O=C(NCc1ccccc1)C(c1c(F)cccc1Cl)N(C(=O)c1csnn1)C1CC1 (stereo not given)	-9%	-17	-1%	0%	u	u
N#Cc1ccc(S(=O)(=O)Nc2ccccc2N2CCOCC2)cc1	-10%	14	-2%	4%	-9%	-11%
O=C(NCCc1ccccc1)C1CC(=O)N(C2CCCCC2)C1 (stereo not given)	0%	1	0%	3%	12%	-24%
Cc1cccc(C)c1NC(=O)Cn1cc(C(=O)c2ccco2)c2ccccc21	-19%	x	-9%	-1%	u	u
Cc1ccc2c(CC(=O)N(Cc3cccc(Cl)c3)C3CCS(=O)(=O)C3)coc2c1 (stereo not given)	-5%	x	u	2%	u	u
CCN=c1scc(-c2ccccc2)n1/N=C/c1ccccn1	-35%	-58*	-28%	8%	3.7µM*	4.1µM*
CCN1CCN(c2ccc(NC(=O)c3cc(S(=O)(=O)N4CCCC4)ccc3Cl)cc2)CC1	-30%	21	-11%	4%	26µM*	u
Cn1c(=O)c2c(nc(N3CCOCC3)n2Cc2ccccc2Cl)n(C)c1=O	-14%	x	-35%	x	u	u
CCCCN(CCCC)CC(O)COc1ccccc1C(=O)Nc1ccccc1 (stereo not given)	2%	-96*	u	3%	u	u
Cc1ccc(NCC(=O)N/N=C/c2cccc(Oc3ccccc3)c2)cc1	-34%	-77*	u	3%	u	u
